# The whole screen tested about 96,000 compounds, of which about 19,000 (20%) were called active. Only a sample is shown. A number with no mark means an inactive call.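 The calls were made as follows: active = blocking of liver enzyme CYP2C9 beyond about 50% at 5 µM (limit read from the data); inactive = the rest.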
# Target: Cytochrome P450 2C9 (Homo sapiens) (UniProt P11712)
# Assay: blockers of cytochrome P450 2C9 activity – biochemical, luminescence, ADME assay, primary screen (AID 777)
# Details: CYP2C9 Supersomes, luciferin-H conversion, at 5 µM, hits give high values
# Chain of Cytochrome P450 2C9 (Homo sapiens) (P11712 whole entry, looked up): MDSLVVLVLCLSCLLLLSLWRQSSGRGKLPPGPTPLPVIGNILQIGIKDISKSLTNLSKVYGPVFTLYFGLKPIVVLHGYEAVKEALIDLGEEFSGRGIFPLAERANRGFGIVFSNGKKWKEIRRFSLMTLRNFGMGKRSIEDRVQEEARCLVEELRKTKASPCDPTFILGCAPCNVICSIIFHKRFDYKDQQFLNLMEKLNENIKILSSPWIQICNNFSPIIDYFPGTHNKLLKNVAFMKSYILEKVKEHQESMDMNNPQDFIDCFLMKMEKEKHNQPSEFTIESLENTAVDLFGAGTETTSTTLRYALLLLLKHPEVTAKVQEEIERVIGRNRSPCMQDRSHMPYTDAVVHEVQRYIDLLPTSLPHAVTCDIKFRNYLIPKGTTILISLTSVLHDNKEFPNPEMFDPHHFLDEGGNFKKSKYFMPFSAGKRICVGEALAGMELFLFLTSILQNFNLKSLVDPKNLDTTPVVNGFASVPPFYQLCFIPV
row,Structure (SMILES),inhibition
1,N#Cc1ccc(-c2ccc(F)cc2)nc1Sc1ccccc1,13.2%
2,CCCn1nnc2sc3c(c2c1=O)CCC(C)C3 (configuration not stated),10.3%
3,CC(C)C(=O)Nc1c(C(=O)c2ccc(F)cc2)oc2ccccc12,-0.2%
4,c1ccc(-c2nccc(-c3ccc(-n4cnc5ccccc54)cc3)n2)nc1,22.6%
5,CCNC(=O)NC(=O)C(C)OC(=O)c1cc(S(=O)(=O)N2CCCCCC2)ccc1OC (configuration not stated),98.5% (active)
6,Cc1ccc(NS(=O)(=O)c2c(C)[nH]c(=O)[nH]c2=O)cc1C,4.6%
7,COc1ccc(-n2nnc3c(=O)n(CC(=O)N4CCC(Cc5ccccc5)CC4)cnc32)cc1,17.9%
8,O=C(NCc1ccco1)C1(c2ccc(Cl)cc2)CCCC1,58.8% (active)
9,CC1CC(C)CN(CC(=O)N2c3ccccc3CCc3ccccc32)C1 (configuration not stated),-3.1%
10,COc1ccc(SCc2noc(C(=O)NCC3CCCO3)c2C(=O)O)cc1 (configuration not stated),20.1%
11,CCOC(=O)c1nc(Nc2ccc(C(=O)OC)cc2)c2ccccc2n1,59.5% (active)
12,Cc1ccc(N(CC(O)CN2CCCC2)S(=O)(=O)c2ccccc2)cc1 (configuration not stated),27.2%
13,CCOC(=O)C1CCN(C(=O)Cc2c(C(=O)O)[nH]c3ccccc23)CC1,5.4%
14,Cn1nnnc1SCc1cc(=O)[nH]c2ccccc12,14.5%
15,O=C(CN1C(=O)C2C3C=CC(C3)C2C1=O)NCCc1ccccc1Cl (configuration not stated),17.1%
16,O=c1oc2c(Cl)cc(Cl)cc2cc1-c1nnc(Nc2ccccc2F)s1,-4.3%
17,CCCCC(=O)Nc1ccc(C(=O)NCCCn2ccnc2)cc1,33.7%
18,Cc1ccc2c(c1)c1ncnc(N3CCc4ccccc4C3)c1n2C,73% (active)
19,CCOC(=O)c1[nH]c2ccccc2c1N=C(C)N(CC)CC,-6.5%
20,CCOC(=O)C1CCCN(C(=O)C2CCN(c3nnc(-n4cccc4)s3)CC2)C1 (configuration not stated),25.6%
21,COc1ccc(-c2c3c(=O)n(C)c(=O)n(C)c3cn2-c2cccc(OC)c2)cc1,4.2%
22,CCOCCc1c(O)nc(SCC(=O)NCc2ccco2)[nH]c1=O,-8.3%
23,CCOC(=O)c1cc2cc(C)ccc2[nH]1,13.9%
24,Cc1cc(C)cc(NC(=O)C2CCN(c3nc(C)cc(C)n3)CC2)c1,15.4%
25,CN1CCCN(S(=O)(=O)c2ccc3c(c2)OCCO3)CC1,-7.5%
26,CC1CCCN(Cc2nc3c(c(=O)n(C)c(=O)n3C)n2CC(=O)c2ccccc2)C1 (configuration not stated),11.2%
27,COc1ccc(Cn2nnc3c(=O)[nH]c(C4CCN(C(=O)c5ccccc5Cl)CC4)nc32)cc1,79.7% (active)

# From PubChem BioAssay AID777 (Sanford-Burnham Center for Chemical Genomics, 2007)
